± gives the standard deviation of the averaged measurements. Of roughly 5,400 targets only a part is listed; those with the largest changes were picked by preference.
Experiments:
Test in all cases: NP40-soluble protein abundance relative to vehicle (solubility fold change) (ratio); higher = more soluble protein in presence of GTP
GLA = biological target: T1, GLA (UniProt P06280)
T1 sequence (whole entry): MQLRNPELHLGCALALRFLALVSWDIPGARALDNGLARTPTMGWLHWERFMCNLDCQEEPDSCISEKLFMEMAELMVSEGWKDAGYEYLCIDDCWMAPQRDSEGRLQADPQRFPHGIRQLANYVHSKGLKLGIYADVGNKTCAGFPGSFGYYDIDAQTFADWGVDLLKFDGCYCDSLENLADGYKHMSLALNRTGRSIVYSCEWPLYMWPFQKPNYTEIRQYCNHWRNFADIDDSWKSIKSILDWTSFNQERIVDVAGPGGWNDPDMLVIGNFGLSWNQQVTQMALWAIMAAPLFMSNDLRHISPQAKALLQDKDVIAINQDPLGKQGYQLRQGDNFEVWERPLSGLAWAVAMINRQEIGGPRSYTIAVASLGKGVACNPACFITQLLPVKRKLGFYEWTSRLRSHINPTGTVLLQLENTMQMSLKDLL
In short: (§1)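 In three independent experiments, Jurkat crude lysate made by Dounce homogenisation was treated for 10 min at room temperature and then 3 min at 37 °C with eight concentrations ranging from 0.1 to 10 mM. It was then solubilised with 0.8% NP40 plus benzonase for 60 min at 4 °C and ultracentrifuged. The supernatant was TMT-labelled for LC-MS/MS, and each value is the fold change against the detergent-processed vehicle for the same replicate, using vsn-normalised intensities.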

SEC24A = biological target: T2, SEC24A (UniProt O95486)
T2 sequence (whole entry): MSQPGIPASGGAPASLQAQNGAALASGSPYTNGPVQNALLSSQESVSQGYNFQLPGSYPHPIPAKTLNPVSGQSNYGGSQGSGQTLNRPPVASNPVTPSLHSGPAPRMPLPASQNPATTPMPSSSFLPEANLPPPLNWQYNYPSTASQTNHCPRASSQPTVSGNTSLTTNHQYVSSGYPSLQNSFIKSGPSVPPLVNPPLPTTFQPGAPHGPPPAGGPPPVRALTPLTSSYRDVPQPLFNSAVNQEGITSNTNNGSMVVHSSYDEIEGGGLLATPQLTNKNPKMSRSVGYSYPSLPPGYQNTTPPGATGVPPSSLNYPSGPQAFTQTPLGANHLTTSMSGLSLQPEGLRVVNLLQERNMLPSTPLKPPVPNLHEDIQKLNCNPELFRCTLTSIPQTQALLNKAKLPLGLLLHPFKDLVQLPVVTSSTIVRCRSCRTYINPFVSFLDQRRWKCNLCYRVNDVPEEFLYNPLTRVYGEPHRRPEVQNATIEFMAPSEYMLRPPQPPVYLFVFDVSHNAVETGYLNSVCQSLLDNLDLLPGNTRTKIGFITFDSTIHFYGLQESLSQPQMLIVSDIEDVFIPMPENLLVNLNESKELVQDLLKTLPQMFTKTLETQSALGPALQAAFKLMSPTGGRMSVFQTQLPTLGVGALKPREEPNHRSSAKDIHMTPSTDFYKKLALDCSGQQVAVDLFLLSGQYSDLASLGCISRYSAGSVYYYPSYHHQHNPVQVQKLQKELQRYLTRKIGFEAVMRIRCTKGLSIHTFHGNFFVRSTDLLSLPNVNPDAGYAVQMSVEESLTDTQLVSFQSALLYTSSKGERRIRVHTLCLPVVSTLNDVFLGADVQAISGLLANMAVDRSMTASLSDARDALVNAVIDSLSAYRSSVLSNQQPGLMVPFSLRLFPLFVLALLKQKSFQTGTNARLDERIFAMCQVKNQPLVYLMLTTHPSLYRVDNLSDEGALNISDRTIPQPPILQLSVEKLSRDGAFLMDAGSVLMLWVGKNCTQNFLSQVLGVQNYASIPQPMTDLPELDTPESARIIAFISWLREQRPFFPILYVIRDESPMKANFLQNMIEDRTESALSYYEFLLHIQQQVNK
In short: as §1

TXNL1 = biological target: T3, TXNL1 (UniProt O43396)
T3 sequence (whole entry): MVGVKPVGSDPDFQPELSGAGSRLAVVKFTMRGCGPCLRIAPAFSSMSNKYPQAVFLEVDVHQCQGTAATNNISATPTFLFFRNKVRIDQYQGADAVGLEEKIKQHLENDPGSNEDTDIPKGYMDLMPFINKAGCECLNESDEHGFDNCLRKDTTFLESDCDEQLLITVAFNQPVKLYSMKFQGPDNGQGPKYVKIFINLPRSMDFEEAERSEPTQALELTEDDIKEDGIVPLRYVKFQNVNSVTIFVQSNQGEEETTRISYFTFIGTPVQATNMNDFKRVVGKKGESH
In short: as §1

## Nc1nc2c(ncn2[C@@H]2O[C@H](COP(=O)(O)OP(=O)(O)OP(=O)(O)O)[C@@H](O)[C@H]2O)c(=O)[nH]1 [guanosine triphosphate]
GLA; concentration: 0.1mM
  NP40-soluble protein abundance: 1.04 ± 0.017
GLA; concentration: 0.5mM
  NP40-soluble protein abundance: 1.04 ± 0.018
GLA; concentration: 1mM
  NP40-soluble protein abundance: 1.01 ± 0.039
GLA; concentration: 2mM
  NP40-soluble protein abundance: 0.982 ± 0.068
GLA; concentration: 4mM
  NP40-soluble protein abundance: 0.985 ± 0.063
GLA; concentration: 6mM
  NP40-soluble protein abundance: 0.966 ± 0.087
GLA; concentration: 8mM
  NP40-soluble protein abundance: 0.983 ± 0.04
GLA; concentration: 10mM
  NP40-soluble protein abundance: 0.979 ± 0.048
SEC24A; concentration: 0.1mM
  NP40-soluble protein abundance: 0.974 ± 0.013
SEC24A; concentration: 0.5mM
  NP40-soluble protein abundance: 0.986 ± 0.021
SEC24A; concentration: 1mM
  NP40-soluble protein abundance: 0.926 ± 0.041
SEC24A; concentration: 2mM
  NP40-soluble protein abundance: 0.909 ± 0.026
SEC24A; concentration: 4mM
  NP40-soluble protein abundance: 0.957 ± 0.019
SEC24A; concentration: 6mM
  NP40-soluble protein abundance: 0.944 ± 0.02
SEC24A; concentration: 8mM
  NP40-soluble protein abundance: 0.909 ± 0.027
SEC24A; concentration: 10mM
  NP40-soluble protein abundance: 0.915 ± 0.036
TXNL1; concentration: 0.1mM
  NP40-soluble protein abundance: 0.993 ± 0.02
TXNL1; concentration: 0.5mM
  NP40-soluble protein abundance: 1.03 ± 0.064
TXNL1; concentration: 1mM
  NP40-soluble protein abundance: 1.02 ± 0.042
TXNL1; concentration: 2mM
  NP40-soluble protein abundance: 1.01 ± 0.07
TXNL1; concentration: 4mM
  NP40-soluble protein abundance: 1 ± 0.052
TXNL1; concentration: 6mM
  NP40-soluble protein abundance: 1.01 ± 0.046
TXNL1; concentration: 8mM
  NP40-soluble protein abundance: 1 ± 0.044
TXNL1; concentration: 10mM
  NP40-soluble protein abundance: 1.01 ± 0.054
